Records with an inconclusive call do not appear. The source made the active and inactive calls. Calls come from the whole dose curve; as a rule, active = well fitted cell-killing curve with a large enough effect; inconclusive = small, poorly fitted or top-dose-only effect, or effect the other way; inactive = no such curve, though single readings can be large or run the other way.
Potency is the fitted concentration of half-maximal effect.

A short description of the assay: Quantitative High-Throughput drug screen in 47 multiple myeloma cell lines against the NCATS MIPE library collection: VP6_DJ cell viability assay (AID 1919867). Note: nearly all actives have a fitted effect of over 40% in size. The following applies: ATP luminescence, 48 h; series mostly up to 45.8 µM; viability (% of DMSO): at the top concentration. The text has this: PI: Beverly A. Mock Ph.D.
Laboratory of Cancer Biology and Genetics,
Center for Cancer Research, National Cancer Institute,
National Institute of Health, Bethesda, Maryland
Drug resistance and disease progression are common in multiple myeloma (MM) patients, underscoring the need for new therapeutic combinations. […] We hypothesized that effective combinations would reduce MYC expression and enhance p16 activity. […] These preclinical data identify potentially useful drug combinations for evaluation in drug-resistant MM and reveal potential mechanisms of combined drug sensitivity.
Described herein is the primary MIPE qHTS used to cherrypick compounds. Validated compounds were then further tested for potential synergistic activiy.
[1] Peat TJ, Gaikwad SM, Dubois W, Gyabaah-Kessie N, Zhang S, Gorjifard S, Phyo Z, Andres M, Hughitt VK, Simpson RM, Miller MA, Girvin AT, Taylor A, Williams D, D'Antonio N, Zhang Y, Rajagopalan A, Flietner E, Wilson K, Zhang X, Shinn P, Klumpp-Thomas C, McKnight C, Itkin Z, Chen L, Kazandijian D, Zhang J, Michalowski AM, Simmons JK, Keats J, Thomas CJ, Mock BA. Drug combinations identified by high-throughput screening promote cell cycle transition and upregulate Smad pathways in myeloma. Cancer Lett. 2023 Aug 1;568:216284. doi: 10.1016/j.canlet.2023.216284. Epub 2023 Jun 24. PMID: 37356470; PMCID: PMC10408729.
SEQUENCE No. (e.g., 1, 2, 3, etc.); […] (e.g., Cells, Incubation, Reagent, etc.); VALUE and DESCRIPTION.
1; Cells; 5 uL; white, solid bottom 1536-well Greiner assay plate.
2; Compounds; 23 nL; Kalypsis pin tool (Wako USA) equipped with a 1536-well pin head to transfer to the assay plates.
3; Incubation; 48 hours; 37C incubation.
4; Reagent;5uL; CellTiter Glo (Promega).
5; Detector; 425V; Luminescence; Viewlux PerkinElmer.
NOTES (numbers refer to Sequence numbers above)
1. The cell-based screening methods employed in this study were like those previously published. Briefly, the corresponding myeloma cell lines were screened in 1,536-well plates with 500 cells, 5-uL per well for inhibition of cell viability (assessed by measuring ATP levels with CellTiterGlo).
2. NCATS MIPE 4.0 library of approved and investigational drugs were added using the Kalypsis pin tool. Wells treated with DMSO only for 100% viability and media only for 0% viability were used as controls.
3. The assay plates were covered and incubated for 48 hours in a 37C, 5% CO2 incubator with controlled humidity.
4. After 48 hours, CellTilter-GloTM luminescent substrate mix (Promega) reagent was added to the assay plate and plates we incubated for 5 min at room temperature.
5. Signal was measured as median relative luminescence units on a ViewLux (PerkinElmer) multiplate reader.
[1] Heske CM, Davis MI, Baumgart JT, Wilson K, Gormally MV, Chen L, Zhang X, Ceribelli M, Duveau DY, Guha R, Ferrer M, Arnaldez FI, Ji J, Tran HL, Zhang Y, Mendoza A, Helman LJ, Thomas CJ. Matrix Screen Identifies Synergistic Combination of PARP Inhibitors and Nicotinamide Phosphoribosyltransferase (NAMPT) Inhibitors in Ewing Sarcoma. Clin Cancer Res. 2017 Dec 1;23(23):7301-7311. doi: 10.1158/1078-0432.CCR-17-1121. Epub 2017 Sep 12. PMID: 28899971; PMCID: PMC6636827.
Regarding `NC(=O)c1cccnc1`, the “viability (% of DMSO)” value was 123% (inactive). On to `CC(C)(C)C(=O)OCOP(=O)(COCCn1cnc2c(N)ncnc21)OCOC(=O)C(C)(C)C`, for which the Potency was 1.05 µM (active). Still for that read-out and setting: then `COC(=O)Nc1nc2ccc(C(=O)c3ccccc3)cc2[nH]1`, with 2.35 µM (active); and `CCOC(=O)[C@H](CCc1ccccc1)N[C@H]1CS[C@H](c2cccs2)CN(CC(=O)O)C1=O`, with 0.296 µM (active). Still for that read-out and setting: then `COc1cnc(NS(=O)(=O)c2ccc(N)cc2)nc1`, with 20.9 µM (active); and `COC(=O)Nc1nc2ccc(Sc3ccccc3)cc2[nH]1`, with 1.05 µM (active). In the case of `CC(N)C12CC3CC(CC(C3)C1)C2` (stereo not given), the “viability (% of DMSO)” value is 121% (inactive). Consider `Nc1nc(=S)c2[nH]cnc2[nH]1`, for which the Potency was 1.66 µM (active). Same read-out and setting: then `CCCCCCNC(=O)n1cc(F)c(=O)[nH]c1=O`, with 5.26 µM (active). On to `COc1nc(N)nc2c1ncn2[C@@H]1O[C@H](CO)[C@@H](O)[C@@H]1O`, for which the “viability (% of DMSO)” value is 129% (inactive).

`O=C(O)c1cn(C2CC2)c2cc(N3CCNCC3)c(F)cc2c1=O`: the “viability (% of DMSO)” value was 164% (inactive).

Regarding `CCC(=O)O[C@]1(C(=O)CCl)[C@@H](C)C[C@H]2[C@@H]3CCC4=CC(=O)C=C[C@]4(C)[C@@]3(F)[C@@H](O)C[C@@]21C`, the Potency is 0.0332 µM (active). On the same count and under the same terms, then `CC(C)(Sc1cc(C(C)(C)C)c(O)c(C(C)(C)C)c1)Sc1cc(C(C)(C)C)c(O)c(C(C)(C)C)c1`, with 18.7 µM (active); and `Cc1ccc(S(=O)(=O)N[C@@H](Cc2ccccc2)C(=O)CCl)cc1`, with 9.35 µM (active). On to `CCn1cc(C(=O)O)c(=O)c2cc(F)c(N3CCNCC3)cc21`, for which the “viability (% of DMSO)” value was 145% (inactive).

As to `O[C@@H](CNC[C@H](O)[C@H]1CCc2cc(F)ccc2O1)[C@@H]1CCc2cc(F)ccc2O1`, the Potency was 14.8 µM (active). On the same count and under the same terms, then `CNCC[C@H](Oc1cccc2ccccc12)c1cccs1`, with 3.72 µM (active). For `COc1ncnc(NS(=O)(=O)c2ccc(N)cc2)c1OC`, the “viability (% of DMSO)” value is 123% (inactive).

In the case of `CCCCS(=N)(=O)CCC(N)C(=O)O` (stereo not given), the Potency is 7.43 µM (active). `Nc1nc(N)nc(-c2cc(Cl)ccc2Cl)n1`: the Potency was 6.62 µM (active).

Consider `CCCc1nc(C)c2c(=O)[nH]c(-c3cc(S(=O)(=O)N4CCN(CC)CC4)ccc3OCC)nn12`, for which the Potency was 5.9 µM (active).

As for `NC(=O)c1cccc(N)c1`, the Potency is 8.33 µM (active).

As to `CCCc1cc(C(N)=S)ccn1`, the “viability (% of DMSO)” value is 122% (inactive). Regarding `Cc1nnc(NS(=O)(=O)c2ccc(N)cc2)s1`, the Potency is 0.187 µM (active). On to `CC(=O)CC(c1ccccc1)c1c(O)c2ccccc2oc1=O` (stereo not given), for which the “viability (% of DMSO)” value is 133% (inactive).

In the case of `NC(=O)c1ccc2[nH]ccc2c1`, the “viability (% of DMSO)” value is 119% (inactive). For `CN1CCCC(n2nc(Cc3ccc(Cl)cc3)c3ccccc3c2=O)CC1` (stereo not given), the Potency is 1.48 µM (active).

`CN(C)CCc1c[nH]c2ccc(C[C@H]3COC(=O)N3)cc12`: the “viability (% of DMSO)” value is 107% (inactive). For the compound `CCCCc1oc2ccc(NS(C)(=O)=O)cc2c1C(=O)c1ccc(OCCCN(CCCC)CCCC)cc1`, the Potency is 7.43 µM (active). On the same count and under the same terms, under `CN(C)c1ccc(C(=C2C=CC(=[N+](C)C)C=C2)c2ccc(N(C)C)cc2)cc1` stands 0.0296 µM (active). Same read-out and setting: under `Nc1nc(F)nc2c1ncn2[C@@H]1O[C@H](CO)[C@@H](O)[C@@H]1O` stands 0.132 µM (active).

As for `NNC(=O)c1ccncc1`, the “viability (% of DMSO)” value is 144% (inactive). For `O=C(O)c1cccnc1`, the Potency is 16.6 µM (active). Regarding `COc1cc2nc(N3CCCN(C)CC3)nc(NC3CCN(Cc4ccccc4)CC3)c2cc1OC`, the Potency is 4.69 µM (active). The same measure, in the same setting: under `NC(N)=NC(N)=NCCc1ccccc1` stands 10.5 µM (active); under `Oc1c(Cl)cc(Cl)c2cccnc12`, 5.9 µM (active); under `CCC(C)(C)c1ccc(CC(C)CN2C[C@@H](C)O[C@@H](C)C2)cc1` (stereo not given in full), 16.6 µM (active). Same read-out and setting: then `CCCN[C@H]1CCc2nc(N)sc2C1`, with 18.7 µM (active). As to `CCOC(=O)c1ccc(OC(=O)CCCCCN=C(N)N)cc1`, the “viability (% of DMSO)” value is 112% (inactive). With `CC(=O)[C@H]1CC[C@H]2[C@@H]3CCC4=CC(=O)CC[C@]4(C)[C@H]3CC[C@]12C`, the Potency was 7.43 µM (active).

The record behind these values is PubChem BioAssay (NCATS).
